Assay outcomes deposited in PubChem by National Center for Advancing Translational Sciences (NCATS).
BAZ2B inh: BAZ2B (human) inhibition; Potency, µM (highest dose often 114 µM), for inactives: at the top dose activity change, negative = inhibition, most hits filed as inhibitors; AlphaScreen BAZ2B-H3K14Ac peptide displacement; Q9UIF8; 360,000 tested, 4.4% active; also: % is scaled to controls: 0 for no effect and ±100 for the full control effect; nearly all actives have a fitted effect of over 60% in size
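In this displacement format the biotinylated H3(5-23) peptide acetylated at Lys14 serves as ligand at 50 nM, with BAZ2B at 50 nM in PBS pH 7.4 containing 0.01% Tween-20. Donor and acceptor beads are 10 ug/mL final.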
L3MBTL1 block: L3MBTL1 (human) inhibition; 230,000 tested, 0.66% active; AID 485360; AlphaScreen L3MBTL1–H3K9me1 peptide binding; Potency, µM (series often up to 57.1 µM), without a hit: at the highest dose activity, negative = inhibition, hits mostly inhibitors; Q9Y468; also: % is scaled to controls: 0 for no effect and ±100 for the full control effect; nearly all actives have a fitted effect of over 60% in size
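AlphaScreen assay: L3MBTL1 (50 nM final) was preincubated 30 min at room temperature with biotinylated H3(1-15)K9me1 peptide (75 nM final), then 30 min with library compounds; streptavidin donor and nickel chelate acceptor beads (10 ug/mL final) added, 30 min dark.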
HP1b chromo inh: blocks HP1-beta chromodomain binding to methylated histone tails; 390,000 tested, 0.56% active; AlphaScreen HP1-beta / biotin-H3K9me3 peptide binding; P83916; Potency, µM (titrated, usually from 114 µM), inactives show at the highest dose activity change, negative = inhibition, hits mostly inhibitors; also: nearly all actives have a fitted effect of over 70% in size
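Compound inhibition of the preformed complex between 50 nM HP1-beta and 50 nM biotinylated H3K9me3 peptide was read by AlphaScreen. Buffer was PBS pH 7.4 with 0.01% Tween-20. Incubations ran 30 min at room temperature, with 10 ug/mL donor/acceptor beads.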
JMJD2A Tudor inh: inhibitors of human JMJD2A Tudor domain; AlphaScreen JMJD2A-Tudor / H3K4me3 peptide binding; Potency, µM (doses to about 114 µM), inactives show at the highest dose activity change, negative = inhibition, actives largely listed as inhibitors; 390,000 tested, 4.4% active; AID 504339; also: % is scaled to controls: 0 for no effect and ±100 for the full control effect; nearly all actives have a fitted effect of over 50% in size
Sfp inh: inhibitors of Bacillus subtilis Sfp phosphopantetheinyl transferase | Biochemical Sfp PPTase activity, qHTS | Potency, µM, inactives show largest response in the series, negative = inhibition, actives largely listed as inhibitors | 310,000 tested, 3.5% active;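 also: the enzyme is Sfp with the accession as filed and its product quenches rhodamine fluorescence; 0% = enzyme reaction without inhibitor and -100% = no enzyme wells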
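Sfp 15 nM + cpd, 15 min RT; start w/ rhodamine-CoA 5 uM, BHQ-2-YbbR 12.5 uM (final); 50 mM Hepes pH 7.6, 10 mM MgCl2, 0.01% NP-40, 0.01% BSA; read 525/598 nm at 0 and 30 min.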
G9a inh: inhibitors of human histone lysine methyltransferase G9a; Q96KQ7; G9a H3K9 monomethylation, AlphaScreen, 2 h; Potency, µM (top dose mostly 102 µM), for inactives: at the highest dose activity, negative = inhibition, actives largely listed as inhibitors; 350,000 tested, 8.8% active; also: % is scaled to controls: 0 for no effect and ±100 for the full control effect; nearly all actives have a fitted effect of over 75% in size
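G9a (20 nM) preincubated 15 min RT with compounds, then 500 nM biotinylated H3K9 peptide and 20 uM SAM added; 2 h RT reaction. Monomethyl-H3K9 product detected by AlphaScreen with anti-H3K9me1 antibody, streptavidin donor and anti-rabbit IgG acceptor beads.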
Active calls of the source: *; ? = inconclusive; / = no result given; [ ] = dose if it differs, or a comment. The list is not random: actives were taken first. Their share in the collection is about 12%. Calls follow the shape of the dose curve; as a rule, active = well fitted curve in the direction sought with a large enough effect; inconclusive = small, poorly fitted or top-dose-only effect, or another doubt; inactive = no such curve, though single readings can be large; an effect the other way counts as inactive or inconclusive. Potency is read from the fitted curve at half-maximal effect.

SMILES	BAZ2B inh	L3MBTL1 block	HP1b chromo inh	JMJD2A Tudor inh	Sfp inh	G9a inh
Cc1cc(C(=O)c2ccc(Cl)cc2)c(NC(=O)CCl)s1	2%	-12%	-4%	-5%	-16%	?
CCc1ccc2oc(C(=O)Nc3nc(-c4ccccc4)ns3)c(C)c2c1	4%	/	44%	-5%	/	-2%[59 µM]
COc1ccc(C2C=C(c3ccccc3)Nc3nc(NC(=O)/C=C/c4ccccc4OC)nn32)cc1 (stereo not drawn)	-12%	/	29%	-17%	/	-7%[59 µM]
CCOc1cc(/C=C/C(=O)O)ccc1OCCO	-13%	3%	4%	35µM*	-4%	8%
CCSc1nc2ccccc2n1C(=O)/C=C/c1ccc(OC)c(OC)c1	-5%	-2%	10%	-11%	56µM*	?
CC(=O)Nc1sc(N/N=C\c2cccc(Cl)c2)nc1-c1cccs1	-32%	-8%	?	?	-4%	10µM*
Cc1ccc(/C=N/Nc2ccc(F)cc2)s1	?	/	-8%	?	1%	50µM*
COc1cc(N2CCCC2)c(OC)cc1/C=C(/C#N)c1ccc(Br)cc1	13µM*	/	?	20µM*	-11%	2.8µM*
Cc1ccc(Nc2c(-c3ccc(O)cc3)nc3cccc(C)n23)cc1	-6%	/	0%	-26%	/	?
O=C(NCCc1ccccc1)c1nc2c(nnn2Cc2ccccc2Cl)c(=O)[nH]1	12%	9%	23%	-19%	-5%	-2%[59 µM]
Fc1ccc(Nc2c(-c3ccco3)nc3ccccn23)cc1	45µM*	-9%	-28%	?	?	?
CCN(CC)c1ccc(/C=N/NC(=O)CNC(=O)C2COc3ccccc3O2)c(O)c1 (stereo not drawn)	-32%	/	-15%	50µM*	17%	18µM*
CC(C)(CNC(=O)c1cccc(NS(=O)(=O)c2ccc(Br)cc2)c1)N1CCOCC1	-11%	/	25%	-3%	9%	23%
Cc1cccc(N2CCN(C(=O)CN3CCSc4ccccc43)CC2C)c1 (stereo not drawn)	?	/	-15%[57 µM]	50µM*	/	-44%[59 µM]
O=C(CSc1ccc2nnc(-c3ccncc3)n2n1)Nc1ccc2c(c1)OCO2	-2%	/	45%	-30%	9%	32µM*
CCOc1ccc(N(CC(=O)O)S(=O)(=O)c2ccc(F)cc2)cc1	4%	-11%	60%	18%[11.4 µM]	0%	-30%
CCCN(CCC)C(=O)CC(c1ccc(F)cc1)c1ccco1 (stereo not drawn)	-32%	/	39%	-33%	-26%	45µM*
CC[n+]1c(-c2ccc(C)cc2)csc1Nc1c(C)n(C)n(-c2ccccc2)c1=O	?	-8%	?	?	5%	8.9µM*
COc1ccccc1OCCC(=O)Nc1nc(C)cs1	-25%	/	39%	-16%	13%	-1%
COc1ccc(/C=C2/SC(=S)N(CC(=O)O)C2=O)cc1OCc1ccc(Cl)cc1	?	-10%	-19%	?	-33%	/
O=C(NC1CCCC1)C1c2ccccc2C(=O)N1C1CCCCC1 (stereo not drawn)	-1%	4%	21%	-6%	14%	7%[59 µM]
O=C(O)c1cccc(N2CCCC2=O)c1	-4%	-6%	13%	-11%	-6%	50µM*
Cc1ccc(S(=O)(=O)c2nc(Nc3ccccc3C#N)sc2Cl)cc1	-5%	7%	41%	11%	-1%	7.9µM*
CCOC(=O)c1scc(-c2ccccc2)c1S(=O)(=O)N1CCN(c2ccc(Cl)cc2)CC1	-31%	/	28%	-15%	/	13µM*
COc1cc(C(=O)OCCN2CCOCC2)ccc1O	4%	-3%	-7%	?	10%	-5%[59 µM]
SMILES	BAZ2B inh	L3MBTL1 block	HP1b chromo inh	JMJD2A Tudor inh	Sfp inh	G9a inh
CCN1CCN(C(CNS(=O)(=O)c2ccc(Cl)cc2)c2cccnc2)CC1 (stereo not drawn)	-3%	/	15%	2%	9%	79µM*
CC(C)c1ccc(OCC(=O)N(Cc2cccs2)C2CCS(=O)(=O)C2)cc1 (stereo not drawn)	4%	/	31%	-5%	/	6%[59 µM]
O=C(CN1CCCCCC1)N/N=C/c1ccc(Cl)c(Cl)c1	50µM*	-9%	-24%	8.9µM*	-23%	13µM*
COC(=O)CCc1c(C)[nH]c(=S)[nH]c1=O	0%	-3%	16%	-14%	89µM*	?
Cc1ccc(S(=O)(=O)N2CN(Cc3ccco3)c3nc4ccccc4nc32)cc1C	-24%	-5%	15%	-22%	40µM*	32µM*
COc1ccc(C(=O)NCCc2nnc3ccc(SCC(=O)N4CCCC4)nn23)cc1	-18%	/	21%	3%	4%	23%
O=c1n(Cc2ccc(F)cc2Cl)c2ccccc2c2nc(-c3ccccc3)nn12	-9%	/	10%	-8%	/	8%[59 µM]
CC1=C/C(=C(/c2ccc(O)c(C)c2)c2ccccc2S(=O)(=O)O)C=CC1=O	50µM*	?	?	-20%	/	-15%[12.7 µM]
CCOC(=S)SCC(=O)N1CCc2cc(OC)c(OC)cc2C1C1C(=O)CC(C)(C)CC1=O (stereo not drawn)	12%	12%	10%	-33%	-17%	45µM*
COc1ccc2nc(SCC(=O)NC(C)(C)C)[nH]c2c1	-4%	1%	13%	-17%	14%	48%
O=C(Cn1ncc2c1-c1ccccc1OC2)N1CCc2ccccc21	-1%	-12%	33%	-6%	15%	5%
C=CCNCCCOc1ccc(C)cc1Br	13%	5%	31%	7%	9%	0%[59 µM]
O=Cc1s/c(=N\S(=O)(=O)c2ccccc2)n(CCCCl)c1Cl	-16%	6%	38%	-17%	-64%	45µM*
CCOC(=O)c1c(C)[nH]c(=S)c(C#N)c1-c1ccc(Cl)cc1	-11%	-1%	14%	-34%	-7%	-5%[59 µM]
Cc1ccc(S(=O)(=O)N2CN(CC3CCCO3)c3nc4ccccc4nc32)c(C)c1 (stereo not drawn)	?	/	9%	-5%	-12%	32µM*
COc1cc(/C=C/C(=O)O)cc(Br)c1O	?	/	28%	-4%	30%	20%[12.7 µM]
C/C=C/c1ccc(OCCCCOc2c(OC)cccc2OC)c(OC)c1	42%	26%	129%	29%	?	49%[59 µM]
COc1cccc(SCc2noc(C(=O)NCCC(C)C)c2C(=O)NCCC(C)C)c1	/	/	60%	28%	/	/
O=C(O)c1cccc(N2C(=O)/C(=C/c3ccc(SCc4ccc(Cl)cc4)o3)SC2=S)c1	32µM*	3.5µM*	-16%	45µM*	40µM*	20µM*
COc1ccc(Cn2nnc3c(=O)[nH]c(C(=O)NCCc4ccc(F)cc4)nc32)cc1OC	-1%	3%	12%	79µM*	2%	-11%[59 µM]
COCCn1c(=O)cnc2cnc(OC)nc21	/	/	/	/	6%	-1%[0.501 µM]
